# D2 antag – antagonists of human D2 dopamine receptor; 2% of 340,000 active; HEK293 TREx D2 cells, calcium flux, dopamine EC80; P14416; inhibition, % at 10 µM; in the data active means inhibition above about 30%; inactive means below that, where a call was filed; further: 0% is about no effect
# Target sequence (P14416 whole entry, looked up): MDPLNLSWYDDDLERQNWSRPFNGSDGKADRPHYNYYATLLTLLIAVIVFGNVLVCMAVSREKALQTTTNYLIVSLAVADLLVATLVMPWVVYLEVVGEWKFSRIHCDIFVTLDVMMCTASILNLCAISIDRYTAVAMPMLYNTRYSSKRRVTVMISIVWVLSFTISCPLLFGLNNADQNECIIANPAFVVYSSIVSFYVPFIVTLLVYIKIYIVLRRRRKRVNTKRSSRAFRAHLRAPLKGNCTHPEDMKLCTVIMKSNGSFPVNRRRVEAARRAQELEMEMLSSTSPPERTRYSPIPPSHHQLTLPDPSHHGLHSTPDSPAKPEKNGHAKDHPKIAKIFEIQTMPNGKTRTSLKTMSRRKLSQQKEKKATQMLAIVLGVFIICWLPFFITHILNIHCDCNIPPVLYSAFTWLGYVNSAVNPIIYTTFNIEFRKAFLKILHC
#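 Dopamine at EC80 is the agonist stimulus; test compounds precede it by 180 s. Calcium flux read kinetically in a force-coupled, inducible HEK293 T-REx D2 cell line.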
# D2 ag-1 – human D2 receptor agonism in beta-arrestin assay; P14416; DiscoveRx PathHunter D2 beta-arrestin, luminescence, 90 min; 100% = 57 uM dopamine signal; activation, % (test concentration not listed); 0.084% of 360,000 active; in the data active means activation above about 40%; inconclusive means between about 15% and that limit
#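 DiscoveRx PathHunter D2 beta-arrestin cells (2,100/well) attached overnight, then compound-stimulated 90 min at 37 C in HBSS/10 mM HEPES/0.1% Tween-20 buffer; beta-galactosidase complementation read by luminescence after 1 h at ambient temperature. Dopamine 57 uM final (EC100) as control.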
# D2 ag-2 – activates the human D2 dopamine receptor; P14416; HEK293 T-REx D2 cells, calcium flux agonist mode; 0.53% of 340,000 active; activation, % at 2 µM;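 active means activation over 3 SD above normal in the single-dose calcium agonist read, cut at about 30% in these data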; further: 0% is about no effect
#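 Agonism is scored from calcium flux in a force-coupled, inducible HEK293 cell line expressing D2, read kinetically for 180 s after compound addition against dopamine controls.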
# D2 PAM-1 – positive allosteric modulators of human D2 dopamine receptor; HEK293 T-REx D2, calcium flux, EC20 dopamine potentiation; potentiation, % at 10 µM; 0.34% of 340,000 active; AID 485347;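 active means potentiation over 3 SD above the plate norm, cut at about 30% in these data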; further: 0% is about no effect
#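 Calcium flux readout, no-wash dye, 1 read/s. Inducible HEK293 Trex D2 line, overnight 30 C. Compound alone 180 s (agonist flags), then EC20 dopamine, another 180 s to score potentiation.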
# LDHA inh – blocks human lactate dehydrogenase A; activity change, % (values are at about 110 or 230 µM); AID 1347041; 0.15% of 480,000 active; purified LDHA, NADH/diaphorase-resazurin fluorescence; active compounds read low; in the data active means activity change below about -30%; inconclusive means mostly about -25% to -30%;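 further: plate controls were DMSO wells for no effect and wells without enzyme for full effect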
#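 Remaining NADH was detected by diaphorase (0.133 mg/mL) converting 37 µM resazurin to fluorescent resorufin, read at 0 and 20 minutes. The preceding 5-minute room-temperature reaction used 2 nM LDHA, 0.2 mM sodium pyruvate and 0.06 mM NADH at pH 7.4.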
# D2 PAM-2 – human D2 receptor positive allosteric modulation; P14416; DiscoveRx D2 beta-arrestin cells, luminescence, 90 min; 100% = 57 uM dopamine signal; potentiation, % (test concentration not listed); 0.23% of 360,000 active; in the data active means potentiation above about 50%; inconclusive means mostly about 30% to 49%
#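 D2 cells co-treated with compound plus 50 nM dopamine (EC20) for 90 min at 37 deg C to detect potentiation. Beta-arrestin recruitment was read as enzyme-fragment luminescence after 1 h at ambient temperature. Full response was set by 57 uM dopamine.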
# D3 ag – activates human D3 dopamine receptor beta-arrestin recruitment | DiscoveRx D3 beta-arrestin cells, luminescence, 90 min | Potency, µM (series often up to 76.9 µM), without a hit: at the top dose activation, hits mostly activators | shares compounds with D2 ag-2 | AID 720506 | 4% of 2,300 active;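 further: potency means the concentration at half of the fitted maximal effect; 100% = dopamine control response; nearly all actives have a fitted effect of over 70% in size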
# D2 ag-3 – activates human D2 dopamine receptor in D3 counterscreen; 5.9% of 2,300 active; DiscoveRx PathHunter D2 beta-arrestin, luminescence, 90 min; response scale: percent relative to full dopamine signal; AID 720507; shares compounds with D2 ag-2; Potency, µM (series often up to 76.9 µM), for inactives: at the highest dose activation, hits mostly activators; further: potency means the concentration at half of the fitted maximal effect; % of control where 0% means no effect; nearly all actives have a fitted effect of over 70% in size
# * hit, by the source's call; ? = inconclusive; · = no result given. The list is not random: actives were taken first. Their share in the collection is about 2.1%. Unless noted, the call rests on the fitted dose curve; in most records, active means well fitted activation curve with a large enough effect; inconclusive means small, poorly fitted or top-dose-only effect; inactive means flat fitted curve, though single readings scatter.
SMILES,D2 antag,D2 ag-1,D2 ag-2,D2 PAM-1,LDHA inh,D2 PAM-2,D3 ag,D2 ag-3
CCOc1ccc(NC(=O)CCN2CCN(c3ccccc3F)CC2)cc1,76.9*,?,79.0*,-20.5,-4.5,13.7,?,?
Cc1ccc(C(=O)/C=C/C=C/c2cccs2)cc1,·,·,·,·,3.4,·,·,·
Cc1cccc(Nc2nc(N)nc(CN3CCN(c4ccccc4)CC3)n2)c1,50.8*,?,70.6*,-28.2,-3.3,?,28.3%,?
CCOC(=O)N1CCC(Nc2c(NCCN3CCN(Cc4ccccc4)CC3)c(=O)c2=O)CC1,23.3,-0.4,0.3,-15.4,-1.2,-19.2,·,·
CCOC(=O)C1(CCOc2ccccc2)CCN(CCCn2cccn2)CC1,76.8*,1.8,57.0*,-21.4,-2.8,-13.2,8.0%,18.4%
CCOC(=O)c1ccc(-n2cccc2/C=C2\NC(=O)NC2=O)cc1,7.0,·,-0.6,-14.2,-4.4,·,2.3%,1.9%
O=C(CCC(=O)c1ccc(Cl)cc1)OC1CCCCC1=O (stereo not drawn),·,·,·,·,-19.9,·,·,·
COCCn1c(-n2nc(C)cc2C)nc2c1c(=O)n(Cc1cc(C)ccc1C)c(=O)n2C,·,·,·,·,4.7,·,·,·
O=C(CSc1nnc(-c2ccccc2)n1-c1ccc(Cl)cc1)N/N=C/c1ccccc1C(=O)O,6.2,2.1,-1.0,-6.0,1.9,7.2,·,·
Cc1cc(CN2CCN(CC(=O)Nc3cc(Cl)ccc3-n3cncn3)CC2)no1,4.4,1.7,41.3*,-21.8,-6.0,7.4,-6.4%,0.3%
Cc1c(C(=O)Nc2ccncc2)sc2nc(-c3ccccc3)cn12,-7.3,5.7,1.2,-14.8,-4.3,-2.7,·,·
Cc1cccc(NC(=S)Nc2ccc(S(=O)(=O)Nc3ccccc3)cc2)c1,·,·,·,·,-0.8,·,·,·
COc1ccccc1CCNS(=O)(=O)c1cn(C)c(=O)n(C)c1=O,-13.4,-7.3,0.4,-4.8,-2.9,-7.6,·,·
Cc1cccc2sc(NC(=O)CSCc3ccccc3)nc12,-13.0,-2.6,43.8*,-22.5,1.1,-17.3,-3.7%,4.5%
CCN(CC)c1ccc(/C=N/NS(=O)(=O)c2ccccc2)cc1,·,·,·,·,3.4,·,·,·
O=c1cc(CSc2nnnn2-c2ccccc2)[nH]n1-c1ccc(F)cc1,·,·,·,·,-0.2,·,·,·
CC1CCCN(CCCOc2ccc(Cl)cc2Br)C1 (stereo not drawn),-3.9,-2.8,0.1,-23.4,-21.5,-39.8,·,·
COc1ccc(C)cc1NC(=O)C(Sc1nnc(-c2cccs2)o1)c1ccccc1 (stereo not drawn),12.6,-1.7,-0.8,8.0,-2.1,-6.6,-14.8%,-2.7%
CC(C)Nc1nc(-c2ccc(NC(=O)C(C)(C)C)cc2)cs1,·,·,·,·,-0.8,·,·,·
COc1ccccc1N1CCN(Cc2ccsc2)CC1,103.8*,3.5,55.9*,-31.4,-5.6,-7.5,-6.8%,2.4%
CCOc1cc2[nH]c(=O)n(CCCCC(=O)N3CCN(c4cccc(Cl)c4)CC3)c(=O)c2cc1OCC,·,·,·,-10.0,-0.8,·,·,·

# Screening results deposited in PubChem BioAssay by National Center for Advancing Translational Sciences (NCATS).
